Test [1] deals with Albumin (Bos taurus) (UniProt P02769). Nature of the test: compounds binding labelled BSA control protein – biochemical, small-molecule microarray, Alexa647 label, 635/667 nm fluorescence, artefact control for SMM control protein annotation, profiling panel (AID 1118).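 Also: score merges 667 nm emission intensity and signal-to-noise per printed compound spot.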 As to conditions: BSA-A647 binding, fluorescence 635 nm, higher = more signal.
Test [2] in a line: probe aXIP binding to arrayed compounds – biochemical, NeuroSMM set, 635/667 nm fluorescence, primary screen (AID 1119).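 Also: probe is the protein aXip251-270 applied at 1 µg/mL to compound-printed slides; binding of probe to printed compounds measured as 667 nm fluorescence plus signal to noise.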 The following applies: small-molecule microarray, higher = more signal, called active from +8 up or from −8 down.
Test [3] is described as follows: probe aNOTCH3 binding on compound microarray – biochemical, small-molecule microarray, 635/667 nm fluorescence, primary screen (AID 1120).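 Also: probe is a biotin-tagged antibody raised against NOTCH3 rather than NOTCH3 protein; score merges spot fluorescence near 667 nm with spot signal to noise.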 The following applies: higher = more signal.
A short description of test [4]: probe aNOTCH2 binding on compound microarray – biochemical, small-molecule microarray, 635/667 nm fluorescence, primary screen (AID 1121).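 Also: score merges feature fluorescence read at 667 nm with its signal to noise.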 The following applies: higher = more signal.
Test [5] has as its target Carbonic anhydrase 2 (Homo sapiens) (UniProt P00918). Kind of test: compounds binding carbonic anhydrase 2 – biochemical, small-molecule microarray, Alexa647-labelled CAII, profiling panel (AID 1122). As to conditions: CAII-A647 binding fluorescence, higher = more signal.
Test [6] in a line: COS7 lysate on small-molecule microarray, probe aHis, 635 nm (AID 1123).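 Also: z-score combines 667nm fluorescence intensity with signal-to-noise per printed compound spot.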 As to conditions: COS7 cell lysate, fluorescence, higher = more signal.
Test [7] is described as follows: probe aLAP1 signal on lysate-treated microarray – cell lysate, small-molecule microarray, COS7 lysate, primary screen (AID 1124).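 Also: lysate comes from COS7 cells expressing LAP1 and is applied at 0.3 µg/mL; score merges spot fluorescence near 667 nm with signal-to-noise over triplicate slides.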 The following applies: probe aLAP1, fluorescence, higher = more signal.
Test [8] has as its system Sam68 (KHDRBS1). Nature of the test: compounds binding KHDRBS1 protein – biochemical, small-molecule microarray, 635 nm fluorescence, primary screen (AID 1125).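 Also: score merges 667 nm channel intensity with signal to noise over triplicate slides.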 As to conditions: higher = more signal.
Test [9] concerns Chordin-like protein 2 (CHRDL2). Nature of the test: compounds binding chordin-like 2 – biochemical, small-molecule microarray, 635 nm fluorescence, primary screen (AID 1126).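 Also: printed compound slides probed with Chrdl2 protein at 4 µg/mL for 1 h at 4 C; score merges 667 nm emission intensity with signal to noise over three replicate slides.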 The following applies: fluorescence 635 nm, higher = more signal.
The target in test [10] is Concanavalin-A (Canavalia ensiformis) (UniProt P02866). Kind of test: compounds binding concanavalin A lectin – biochemical, small-molecule microarray, Alexa647 label, 635 nm, artefact control for SMM control protein annotation, primary screen (AID 1127).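 Also: z combines 667 nm emission intensity with signal-to-noise across three replicate slides.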 As to conditions: ConA-A647 binding fluorescence, higher = more signal.
Test [11] is described as follows: compounds binding Alexa647 anti-His antibody – biochemical, small-molecule microarray, 635 nm fluorescence, artefact control for SMM control protein annotation, primary screen (AID 1128).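 Also: score merges feature fluorescence with signal-to-noise for each printed compound spot.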 As to conditions: higher = more signal.
Test [12] relates to Human papillomavirus type 1a E7 protein (residues 1-88). Kind of test: HPV1a E7 small-molecule binders, primary screen, biochemical, small-molecule microarray, residues 1-88, 635 nm (AID 1129). As to conditions: small-molecule microarray binding, fluorescence 635 nm; higher = more signal.
Test [13] concerns the target Focal adhesion kinase 1 (Homo sapiens) (UniProt Q05397). Nature of the test: PTK2 protein binding on printed compound slides – biochemical, small-molecule microarray, 635/667 nm fluorescence, BSA, DTT, primary screen (AID 1130).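 Also: composite of spot emission at 667 nm and signal to noise over triplicate slides.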 As to conditions: 635 nm fluorescence, higher = more signal.
In test [14] the test system is Fibrinogen (Alexa647-labelled). Kind of test: Alexa647-fibrinogen binding to printed small molecules – biochemical, small-molecule microarray, 635/667 nm fluorescence, artefact control for SMM control-protein annotation, profiling panel (AID 1131).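 Also: z-score merges 667 nm fluorescence with per-spot signal-to-noise over triplicate slides.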 As to conditions: fibrinogen-A647 binding fluorescence, higher = more signal.
Test [15] concerns the target Follistatin (Homo sapiens) (UniProt P19883). Nature of the test: FST protein binding to printed compounds – biochemical, small-molecule microarray, 635/667 nm fluorescence, primary screen (AID 1132). As to conditions: 635 nm fluorescence, higher = more signal.
Test [16] deals with Fibroblast growth factor 2 (Homo sapiens) (UniProt P09038). Nature of the test: basic fibroblast growth factor binding to printed compounds – biochemical, small-molecule microarray, 635/667 nm fluorescence, primary screen (AID 1133). The following applies: FGF2, fluorescence 635/667, higher = more signal.
A short description of test [17]: JC-1 mitochondrial potential readout, lung cancer cells – cell-based, A549, JC-1 fluorescence, basal, 24 h, 100 nL, profiling panel (AID 1138).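 Also: A549 lung adenocarcinoma cells under basal conditions with no added stimulus; test concentration not given here.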 As to conditions: higher = more signal.
For test [18], the system named is Lefty1. Kind of test: Lefty1 protein binding to printed compounds – biochemical, small-molecule microarray, 635/667 nm fluorescence, primary screen (AID 1139). As to conditions: fluorescence 635/667, higher = more signal.
Test [19] concerns wheat germ agglutinin (Triticum aestivum), Alexa647-labelled. Kind of test: Alexa647-WGA lectin binding to printed small molecules – biochemical, small-molecule microarray, 635/667 nm fluorescence, artefact control for SMM control-protein annotation, profiling panel (AID 1140).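 Also: score merges 667 nm feature emission with signal to noise over triplicate slides.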 The following applies: WGA-A647 binding, 635 nm fluorescence, higher = more signal.
For test [20], the target named is Luciferin 4-monooxygenase (Photinus pyralis) (UniProt P08659). Kind of test: inhibition of purified Photinus pyralis luciferase – biochemical, luminescence, purified enzyme, 2006 set, primary screen (AID 1141).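 Also: cell-free assay with purified firefly luciferase at 100 ng per well in PBS; test concentration not given here.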 The following applies: purified firefly luciferase, SteadyGlo luminescence, 30 min; higher = more signal, called active from +8 up or from −8 down.

For 5 compounds, composite z-score, composite Z-score and z-score results are on record in PubChem BioAssay.

Activity calls are given as the source filed them.

Sequence of Luciferin 4-monooxygenase (Photinus pyralis) (P08659 whole entry, looked up): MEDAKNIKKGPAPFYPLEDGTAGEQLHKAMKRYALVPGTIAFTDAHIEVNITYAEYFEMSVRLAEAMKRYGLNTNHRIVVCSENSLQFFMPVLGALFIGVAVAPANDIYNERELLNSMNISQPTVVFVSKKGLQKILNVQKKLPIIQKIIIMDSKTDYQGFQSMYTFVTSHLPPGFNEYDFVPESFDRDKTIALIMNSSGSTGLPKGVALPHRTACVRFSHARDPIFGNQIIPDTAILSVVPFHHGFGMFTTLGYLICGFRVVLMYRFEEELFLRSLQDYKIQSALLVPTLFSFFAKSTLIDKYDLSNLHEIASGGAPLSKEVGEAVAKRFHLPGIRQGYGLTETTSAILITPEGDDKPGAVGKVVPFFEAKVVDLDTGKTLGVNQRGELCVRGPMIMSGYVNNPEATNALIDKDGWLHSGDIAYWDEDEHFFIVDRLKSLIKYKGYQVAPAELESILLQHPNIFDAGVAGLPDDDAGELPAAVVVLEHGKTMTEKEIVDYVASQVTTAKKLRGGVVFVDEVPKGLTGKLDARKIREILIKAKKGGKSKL
Sequence of Albumin (Bos taurus) (P02769 whole entry, looked up): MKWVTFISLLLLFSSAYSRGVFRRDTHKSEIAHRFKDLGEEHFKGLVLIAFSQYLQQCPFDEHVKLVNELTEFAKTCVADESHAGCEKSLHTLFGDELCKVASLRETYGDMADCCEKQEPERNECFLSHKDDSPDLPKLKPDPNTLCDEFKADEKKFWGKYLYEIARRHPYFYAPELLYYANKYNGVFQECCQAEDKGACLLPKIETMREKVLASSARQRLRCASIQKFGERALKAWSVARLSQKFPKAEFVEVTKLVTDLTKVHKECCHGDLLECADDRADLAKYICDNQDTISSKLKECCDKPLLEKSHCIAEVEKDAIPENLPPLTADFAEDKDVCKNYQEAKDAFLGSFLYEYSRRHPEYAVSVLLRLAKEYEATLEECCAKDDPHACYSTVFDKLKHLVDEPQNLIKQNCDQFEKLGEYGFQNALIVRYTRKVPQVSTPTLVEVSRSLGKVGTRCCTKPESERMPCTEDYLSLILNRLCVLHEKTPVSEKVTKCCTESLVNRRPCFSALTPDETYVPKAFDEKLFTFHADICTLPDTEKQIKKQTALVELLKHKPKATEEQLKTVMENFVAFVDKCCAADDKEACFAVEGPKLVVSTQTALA
Sequence of Fibroblast growth factor 2 (Homo sapiens) (P09038 whole entry, looked up): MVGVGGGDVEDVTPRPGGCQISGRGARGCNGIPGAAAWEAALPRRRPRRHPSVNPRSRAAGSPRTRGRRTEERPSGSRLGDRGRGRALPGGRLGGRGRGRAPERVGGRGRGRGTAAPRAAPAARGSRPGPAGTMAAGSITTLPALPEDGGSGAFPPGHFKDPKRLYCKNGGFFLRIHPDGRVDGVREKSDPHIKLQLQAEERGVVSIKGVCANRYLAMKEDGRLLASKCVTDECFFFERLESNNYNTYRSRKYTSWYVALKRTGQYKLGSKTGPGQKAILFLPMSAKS
Sequence of Focal adhesion kinase 1 (Homo sapiens) (Q05397 whole entry, looked up): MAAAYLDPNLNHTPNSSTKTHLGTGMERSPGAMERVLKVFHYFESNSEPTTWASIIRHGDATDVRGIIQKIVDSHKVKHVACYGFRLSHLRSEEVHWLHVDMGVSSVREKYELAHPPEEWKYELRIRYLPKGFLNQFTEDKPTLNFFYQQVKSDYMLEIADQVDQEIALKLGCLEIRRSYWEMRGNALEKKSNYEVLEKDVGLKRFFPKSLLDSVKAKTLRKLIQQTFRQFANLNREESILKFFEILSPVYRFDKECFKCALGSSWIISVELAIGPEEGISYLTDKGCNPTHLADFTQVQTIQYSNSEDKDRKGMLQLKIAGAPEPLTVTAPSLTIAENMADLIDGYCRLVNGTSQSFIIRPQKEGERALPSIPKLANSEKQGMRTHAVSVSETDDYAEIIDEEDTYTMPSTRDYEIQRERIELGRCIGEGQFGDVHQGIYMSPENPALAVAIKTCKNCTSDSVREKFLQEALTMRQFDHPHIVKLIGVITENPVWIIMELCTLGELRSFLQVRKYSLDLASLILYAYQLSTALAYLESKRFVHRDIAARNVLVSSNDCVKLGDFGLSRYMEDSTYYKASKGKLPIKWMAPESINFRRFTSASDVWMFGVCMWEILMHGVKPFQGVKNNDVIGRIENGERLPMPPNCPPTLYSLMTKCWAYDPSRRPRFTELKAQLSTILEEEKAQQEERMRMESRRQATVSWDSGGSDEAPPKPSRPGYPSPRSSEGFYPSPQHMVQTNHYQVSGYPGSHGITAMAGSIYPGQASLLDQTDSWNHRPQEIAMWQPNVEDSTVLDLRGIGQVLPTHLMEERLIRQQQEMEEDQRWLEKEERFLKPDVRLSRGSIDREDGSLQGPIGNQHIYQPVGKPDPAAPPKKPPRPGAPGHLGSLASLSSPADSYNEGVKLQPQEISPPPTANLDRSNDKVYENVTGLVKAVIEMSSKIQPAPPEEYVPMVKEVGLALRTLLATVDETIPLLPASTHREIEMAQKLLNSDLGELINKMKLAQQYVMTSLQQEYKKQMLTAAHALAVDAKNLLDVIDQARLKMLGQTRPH
Sequence of Concanavalin-A (Canavalia ensiformis) (P02866 whole entry, looked up): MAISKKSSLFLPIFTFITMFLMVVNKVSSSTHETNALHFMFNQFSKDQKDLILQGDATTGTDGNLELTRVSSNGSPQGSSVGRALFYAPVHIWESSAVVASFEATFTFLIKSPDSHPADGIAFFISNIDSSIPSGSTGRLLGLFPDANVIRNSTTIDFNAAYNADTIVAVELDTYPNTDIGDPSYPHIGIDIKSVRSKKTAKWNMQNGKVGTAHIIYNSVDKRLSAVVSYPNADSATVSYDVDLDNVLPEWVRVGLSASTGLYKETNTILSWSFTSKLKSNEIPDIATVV
Sequence of Follistatin (Homo sapiens) (P19883 whole entry, looked up): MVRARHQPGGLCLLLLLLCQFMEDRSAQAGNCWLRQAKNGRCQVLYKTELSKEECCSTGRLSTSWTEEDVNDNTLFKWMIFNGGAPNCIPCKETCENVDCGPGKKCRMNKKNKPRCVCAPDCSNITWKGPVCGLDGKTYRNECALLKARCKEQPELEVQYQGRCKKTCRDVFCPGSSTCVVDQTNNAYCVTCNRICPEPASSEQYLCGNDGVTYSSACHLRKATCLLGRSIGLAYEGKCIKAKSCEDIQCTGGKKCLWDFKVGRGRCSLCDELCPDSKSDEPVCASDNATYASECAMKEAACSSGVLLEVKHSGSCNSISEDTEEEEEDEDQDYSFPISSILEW

Consider `CCCCCCc1nc(-c2ccc(-c3ccc(Cl)c(Cl)c3)o2)cc2c1[Si](C(C)C)(C(C)C)OC2`, for which the composite z-score in test [1] was 0.521; in test [3], -0.261; in test [4], -0.156; in test [5], -0.216; in test [6] it was 0.445; in test [7], -0.389. The composite z-score in test [8] is -0.248; in test [9], -0.834; in test [10] it was -0.48; in test [11], -0.265; in [12], -0.819; in [13] it was -0.0104. The composite z-score in [14] is -1.85; in test [15], -0.577; in test [16], -0.985; in test [18], -0.468; in test [19], 0.105. In addition, the composite Z-score in [2] was -0.935 (inactive). The z-score in test [17] is -0.413; in [20], -5.02 (inactive).
Turning to `O=C(NCC(O)CO)[C@@]1(CCS(=O)(=O)c2ccccc2)N=C(c2ccc(OCCCO)cc2)O[C@H]1c1ccccc1` (stereo not given in full), the composite z-score amounted to 0.905 in test [1]; 0.177 in test [3]; 0.137 in test [4]; 0.555 in test [5]; 3.17 in [6]; 1.11 in [7]. In addition, the composite z-score in test [8] was found to be 1.22; in test [9], 0.106; in test [10], 0.0968; in test [11] it was 1.9; in [12], 1.23; in test [13], 1.38. Further, the composite z-score in [14] is 0.993; in [15] it was 1.33; in test [16], -0.0831; in test [18], -1.02; in test [19], 0.762. Besides, in test [2], the composite Z-score was 1.06 (inactive). Further, the z-score in test [17] was -0.503; in test [20], -0.845 (inactive).
Consider `CC(C)(C)N1CC=CC23O[C@@H]4/C=C\CCCOC(=O)C4[C@H]2C(=O)N(CCCO)[C@@H]3C1=O` (stereo not given in full), for which the composite z-score in test [1] was 0.706; in test [3], 0.134; in test [4] it was -0.0846; in test [5] it was 0.866; in test [6] it was 0.644; in [7], 0.818. In addition, the composite z-score was -0.446 in test [8]; -1.44 in [9]; -1.02 in [10]; 0.343 in test [11]; -0.849 in test [12]; -0.572 in [13]. In addition, the composite z-score in test [14] is -2.06; in test [15], -0.768; in test [16], -0.811; in [18], -0.538; in test [19], -1.38. Also, the composite Z-score in test [2] was -0.191 (inactive). In addition, the z-score in [17] was -0.534; in test [20], 0.552 (inactive).
Take `COC(=O)[C@@]1(Cc2ccccc2)[C@H]2c3cc(C(=O)N(C)C)n(CCSC(=N)N)c3C[C@H]2CN1C(=O)c1ccccc1`: the composite z-score in test [1] is -0.107; in test [3], 0.0159; in [4], 0.0591; in [5], 0.877; in [6], 0.778; in test [7], 1.63. Besides, the composite z-score in [8] is -1.71; in [9], -0.721; in test [10] it was -1.36; in [11], 0.367; in test [12], 0.336; in [13], 0.117. Also, the composite z-score in [14] was 0.869; in [15], -0.239; in test [16] it was 0.277; in test [18] it was -0.318; in [19] it was 0.164. Also, the composite Z-score in [2] is 1.22 (inactive). Further, the z-score in test [17] is 0.378; in test [20], 1.13 (inactive).
For the compound `COC(=O)[C@]1(Cc2ccccc2)N=C(c2ccc(OCCCO)cc2)O[C@@H]1c1ccccc1CN=[N+]=[N-]`, the composite z-score in test [1] was -0.847; in [3], 0.0259; in test [4], -0.0017; in test [5] it was 0.403; in [6], 1.98; in test [7], -0.0103. Besides, the composite z-score came to 0.745 in test [8]; 0.214 in test [9]; 0.656 in test [10]; 1.12 in [11]; 1.16 in [12]; 0.687 in [13]. Moreover, the composite z-score in test [14] is 0.415; in [15], 1.44; in test [16], 0.702; in [18] it was 0.0393; in test [19] it was 0.418. In test [2], the composite Z-score was 0.384 (inactive). For the same compound, the values for the z-score in [17] and in test [20] were -1.74 and -1.44 (inactive), respectively.
